The assay relates to HCI01 (cells of a triple-negative basal-like breast cancer xenograft). Nature of the assay: cell viability of combination (% of vehicle); higher = less cytotoxic. The note with it: 1 µM; 72 h; partner dose: 10 nM. As to the method: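 PDX cells were treated for 72 h with each drug at 1 µM plus carfilzomib (10 nM; 100 nM for WHIM2). Luciferase viability is expressed as percent of vehicle.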
On to `Cc1cc(C(C#N)c2ccc(Cl)cc2)c(Cl)cc1NC(=O)c1cc(I)cc(I)c1[O-].[Na+]` (stereo not given) [Closantel Sodium] + CC(C)C[C@H](NC(=O)[C@H](CCc1ccccc1)NC(=O)CN1CCOCC1)C(=O)N[C@@H](Cc1ccccc1)C(=O)N[C@@H](CC(C)C)C(=O)[C@@]1(C)CO1 [Carfilzomib], for which the “cell viability of combination” value was found to be 68.9.

`Cc1cc(C(C#N)c2ccc(Cl)cc2)c(Cl)cc1NC(=O)c1cc(I)cc(I)c1O` (stereo not given) [Closantel] + CC(C)C[C@H](NC(=O)[C@H](CCc1ccccc1)NC(=O)CN1CCOCC1)C(=O)N[C@@H](Cc1ccccc1)C(=O)N[C@@H](CC(C)C)C(=O)[C@@]1(C)CO1 [Carfilzomib]: the “cell viability of combination” value amounted to 70.3. Turning to `CCCCCCCCCCCCCCCC[n+]1ccccc1.[Cl-]` [Cetylpyridinium Chloride] + CC(C)C[C@H](NC(=O)[C@H](CCc1ccccc1)NC(=O)CN1CCOCC1)C(=O)N[C@@H](Cc1ccccc1)C(=O)N[C@@H](CC(C)C)C(=O)[C@@]1(C)CO1 [Carfilzomib], the “cell viability of combination” value was 77. Turning to `CCCCCCCCCCCCCCCC[N+](C)(C)C.[Br-]` [Cetrimonium Bromide (CTAB)] + CC(C)C[C@H](NC(=O)[C@H](CCc1ccccc1)NC(=O)CN1CCOCC1)C(=O)N[C@@H](Cc1ccccc1)C(=O)N[C@@H](CC(C)C)C(=O)[C@@]1(C)CO1 [Carfilzomib], the “cell viability of combination” value is 72.8. The figure for `CCCCCCCCCCCC[N+](C)(C)CCOc1ccccc1.[Br-]` [Domiphen Bromide] + CC(C)C[C@H](NC(=O)[C@H](CCc1ccccc1)NC(=O)CN1CCOCC1)C(=O)N[C@@H](Cc1ccccc1)C(=O)N[C@@H](CC(C)C)C(=O)[C@@]1(C)CO1 [Carfilzomib] is 71.1.

Source of the values: the supplement of paper PMC6992640.
